Source: PubChem BioAssay (NCATS)
Values without a mark were called inactive. Results filed as inconclusive are left out. Activity calls are given as the source filed them. Unless noted, the call rests on the fitted dose curve; in most records, active means well fitted curve in either direction with a large enough effect (not every such curve was filed as active); inconclusive means small, poorly fitted or top-dose-only effect, or another doubt; inactive means flat fitted curve, though single readings scatter.

How the values were obtained:
[1] = target: Lysosomal acid glucosylceramidase (Homo sapiens) (UniProt P04062); experiment: Glucocerebrosidase-p2 (AID 348; in the data active means potency below about 10 µM; further: potency means the concentration at half of the fitted maximal effect); settings: purified GBA, blue fluorogenic substrate, 40 min
Sequence of Lysosomal acid glucosylceramidase (Homo sapiens) (P04062 whole entry, looked up): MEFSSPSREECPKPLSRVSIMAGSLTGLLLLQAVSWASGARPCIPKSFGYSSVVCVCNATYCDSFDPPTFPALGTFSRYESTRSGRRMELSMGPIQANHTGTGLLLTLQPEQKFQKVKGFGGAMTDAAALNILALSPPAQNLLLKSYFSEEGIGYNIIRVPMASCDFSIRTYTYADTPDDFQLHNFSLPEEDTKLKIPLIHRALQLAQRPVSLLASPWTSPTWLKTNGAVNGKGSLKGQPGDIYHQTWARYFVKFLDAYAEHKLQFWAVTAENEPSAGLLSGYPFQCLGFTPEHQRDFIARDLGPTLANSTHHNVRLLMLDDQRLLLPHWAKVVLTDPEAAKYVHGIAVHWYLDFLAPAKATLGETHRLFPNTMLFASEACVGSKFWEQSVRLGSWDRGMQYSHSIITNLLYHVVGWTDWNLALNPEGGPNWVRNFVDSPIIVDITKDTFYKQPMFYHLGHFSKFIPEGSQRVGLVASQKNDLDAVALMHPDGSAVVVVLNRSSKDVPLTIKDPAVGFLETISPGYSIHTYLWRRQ
How it was run: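 Compounds titrated from 0.6 nM upwards against 0.2 nM enzyme in pH 5.9 citric acid/KH2PO4, taurocholate, tween-20; blue fluorogenic substrate 80 uM, 40 min room temperature, stopped and read Ex 365/Em 440 for AC50.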

[2] = AP1 Signaling Pathway (AID 357); settings: ME-180 AP-1-bla reporter, EGF-induced, beta-lactamase ratio, 5 h; at 7.69 µM (top of the series) unless noted;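 further: ME-180 reporter cells stimulated with EGF at its EC50 level; on the % scale 0 is the no-effect control and ±100 the full control effect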
How it was run: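 First, ME-180 AP-1-bla cells were cultured overnight at 37 °C in low-serum Opti-MEM. Next, titrated compounds with EC50 EGF were incubated 5 hours. Finally, CCF4 was added for 2.5 hours and the 460/530 nm ratio recorded.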

[3] = Stat Signaling Pathway (AID 446); settings: ME-180 (cervical carcinoma) SIE beta-lactamase reporter, IL-6 stimulated, 5 h; at 7.69 µM (top of the series) unless noted;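 further: ME-180 cervical cancer cells given 40 pM IL-6 alongside compound; SIE-controlled beta-lactamase reporter measured as 460/530 nm FRET emission ratio; on the % scale 0 is the no-effect control and ±100 the full control effect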
How it was run: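 IL-6/STAT signaling read in ME-180 cells via an SIE beta-lactamase reporter. Stimulus was 40 pM IL-6 (its AC50) for 5 hrs, so both activation and inhibition register.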

[4] = target: Glucocorticoid receptor (Homo sapiens) (UniProt P04150); experiment: GR-EFC Redistribution (AID 451; calls by dose curve; further: potency means the concentration at half of the fitted maximal effect); settings: CHO-K1 GR-EFC translocation, beta-gal luminescence, 2 h
Sequence of Glucocorticoid receptor (Homo sapiens) (P04150 whole entry, looked up, the tested form may be a part): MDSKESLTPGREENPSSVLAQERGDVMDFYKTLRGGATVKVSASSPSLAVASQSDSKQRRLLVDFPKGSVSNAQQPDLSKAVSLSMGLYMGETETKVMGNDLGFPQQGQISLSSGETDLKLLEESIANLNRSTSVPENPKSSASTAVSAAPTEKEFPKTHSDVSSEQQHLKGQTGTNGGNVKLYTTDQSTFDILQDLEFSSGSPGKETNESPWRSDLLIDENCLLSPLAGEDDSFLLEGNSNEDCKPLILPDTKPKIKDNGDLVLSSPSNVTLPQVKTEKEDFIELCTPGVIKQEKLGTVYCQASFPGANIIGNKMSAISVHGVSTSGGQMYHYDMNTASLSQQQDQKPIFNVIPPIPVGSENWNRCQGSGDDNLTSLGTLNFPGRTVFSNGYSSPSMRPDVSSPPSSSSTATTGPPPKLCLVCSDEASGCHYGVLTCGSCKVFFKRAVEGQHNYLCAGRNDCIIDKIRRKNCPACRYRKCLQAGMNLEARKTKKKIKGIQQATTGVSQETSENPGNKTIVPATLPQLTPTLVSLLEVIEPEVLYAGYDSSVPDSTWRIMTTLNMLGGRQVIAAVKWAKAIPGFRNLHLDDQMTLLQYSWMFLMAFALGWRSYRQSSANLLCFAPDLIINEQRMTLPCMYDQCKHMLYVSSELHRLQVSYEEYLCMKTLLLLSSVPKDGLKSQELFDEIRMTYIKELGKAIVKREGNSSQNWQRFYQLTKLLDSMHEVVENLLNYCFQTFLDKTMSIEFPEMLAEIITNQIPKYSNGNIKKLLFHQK
How it was run: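 CHO-K1 cells stably expressing nuclear-localized β-gal enzyme acceptor and GR fused C-terminally to the enzyme donor fragment; ligand-driven nuclear translocation restores β-gal by complementation. Compounds titrated up to 46 uM final, 2 h at 37 °C; luminescence read.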

[5] = target: Mitogen-activated protein kinase 10 (Mus musculus) (UniProt Q61831); experiment: JNK3 AlphaScreen Assay (AID 530); settings: JNK3 lysate, c-Jun phosphorylation; series mostly up to 57.1 µM;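 further: kinase came from lysate of stimulated human HepG2 cells; signal reports phosphorylation of biotinylated GST-cJun 1-79 at Ser73 with 10 µM ATP; on the % scale 0 is the no-effect control and ±100 the full control effect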
How it was run: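 JNK3 came from HepG2 lysates pre-activated with IL-1beta and TNF-alpha and phosphorylated biotinylated GST-cJun (1-79) at 10 uM ATP, pH 7.6, room temperature. Compounds were titrated. AlphaScreen signal used anti-phospho-cJun (Ser73) antibody.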

[6] = target: 3',5'-cyclic-AMP phosphodiesterase 4B (Homo sapiens) (UniProt Q07343); experiment: qHTS Assay for Inhibitors of PDE-IV (AID 607; active means well fitted activation curve with a large enough effect in the main read-out, with a control signal flat, not every such curve was filed as active; further: % of control where 0% means no effect); settings: HEK293 ACTOne CNG channel cells, membrane potential fluorescence; series mostly up to 22.9 µM
Sequence of 3',5'-cyclic-AMP phosphodiesterase 4B (Homo sapiens) (Q07343 whole entry, looked up): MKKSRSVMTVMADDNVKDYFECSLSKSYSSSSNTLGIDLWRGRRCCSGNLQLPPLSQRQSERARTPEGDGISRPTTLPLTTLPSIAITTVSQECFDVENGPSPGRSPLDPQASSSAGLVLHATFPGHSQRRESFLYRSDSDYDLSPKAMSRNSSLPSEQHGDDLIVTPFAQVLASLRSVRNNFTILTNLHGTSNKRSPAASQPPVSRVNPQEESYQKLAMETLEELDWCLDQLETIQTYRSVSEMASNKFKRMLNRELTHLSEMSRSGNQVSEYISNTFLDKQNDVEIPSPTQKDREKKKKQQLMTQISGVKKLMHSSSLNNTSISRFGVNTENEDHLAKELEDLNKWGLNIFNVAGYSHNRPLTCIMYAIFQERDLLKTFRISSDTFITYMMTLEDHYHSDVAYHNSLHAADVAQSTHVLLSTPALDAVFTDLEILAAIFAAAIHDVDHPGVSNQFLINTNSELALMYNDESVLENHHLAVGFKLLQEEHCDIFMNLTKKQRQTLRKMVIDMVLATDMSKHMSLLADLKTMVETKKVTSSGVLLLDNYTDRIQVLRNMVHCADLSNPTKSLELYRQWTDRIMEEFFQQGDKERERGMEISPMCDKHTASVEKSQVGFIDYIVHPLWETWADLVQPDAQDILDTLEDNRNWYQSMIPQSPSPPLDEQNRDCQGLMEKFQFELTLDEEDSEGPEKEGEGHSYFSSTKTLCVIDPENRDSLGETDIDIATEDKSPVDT
How it was run: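 Live HEK293 cells with a modified cyclic nucleotide-gated (CNG) channel report intracellular cAMP via membrane-potential dye fluorescence (ex 535/em 590 nm). Endogenous PDE-IV was targeted. Compounds were tested at up to 22.9 uM final; RO 20-1724 100 uM served as control.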

[7] = target: Cytochrome P450 2D6 (Homo sapiens) (UniProt P10635); experiment: qHTS Assay for Inhibitors and Substrates of Cytochrome P450 2D6 (AID 891; active means well fitted curve in the direction sought with a large enough effect; an effect the other way counts as inactive or inconclusive;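 further: luciferin methyl ether substrate demethylated by CYP2D6 with NADPH regeneration; on the % scale 0 is the no-effect control and ±100 the full control effect; nearly all actives have a fitted effect of over 60% in size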); settings: recombinant CYP2D6, luciferin-ME EGE luminescence; series mostly up to 11.4 µM
Sequence of Cytochrome P450 2D6 (Homo sapiens) (P10635 whole entry, looked up): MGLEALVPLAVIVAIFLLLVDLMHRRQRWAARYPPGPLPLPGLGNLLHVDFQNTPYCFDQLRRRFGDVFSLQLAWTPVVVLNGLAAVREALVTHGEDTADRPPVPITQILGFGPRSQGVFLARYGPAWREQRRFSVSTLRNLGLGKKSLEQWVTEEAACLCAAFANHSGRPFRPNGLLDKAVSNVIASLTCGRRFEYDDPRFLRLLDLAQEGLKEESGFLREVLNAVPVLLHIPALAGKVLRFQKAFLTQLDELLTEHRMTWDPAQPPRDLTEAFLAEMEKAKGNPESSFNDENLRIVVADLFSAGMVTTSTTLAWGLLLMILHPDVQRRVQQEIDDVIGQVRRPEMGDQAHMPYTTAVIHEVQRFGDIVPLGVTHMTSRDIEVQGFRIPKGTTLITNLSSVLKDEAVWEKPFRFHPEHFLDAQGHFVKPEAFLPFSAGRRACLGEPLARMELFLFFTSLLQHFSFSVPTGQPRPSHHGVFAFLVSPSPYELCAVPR
How it was run: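 Human CYP2D6 (5 nM) with 30 uM Luciferin-ME EGE (at Km) in 100 mM KPO4, compound preincubated 10 min, then NADPH regeneration system for 60 min at room temperature. Luciferin read by luminescence; normalized to 1.43 uM quinidine.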

[8] = target: Glucocorticoid receptor (Homo sapiens) (UniProt P04150); experiment: GR-GFP Redistribution (AID 450;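 active means compounds whose dose series gives a full or clear partial fitted curve of increased nuclear translocation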; further: potency means the concentration at half of the fitted maximal effect); settings: U2OS GR-GFP nuclear translocation, laser cytometry, 2 h
[9] = target: Cytochrome P450 3A4 (Homo sapiens) (UniProt P08684); experiment: qHTS Assay for Activators of Cytochrome P450 3A4 (AID 885; active means well fitted curve in the direction sought with a large enough effect; an effect the other way counts as inactive or inconclusive; further: nearly all actives have a fitted effect of over 65% in size); settings: recombinant CYP3A4, Luciferin-PPXE luminescence, 60 min; series mostly up to 57.1 µM
Sequence of Cytochrome P450 3A4 (Homo sapiens) (P08684 whole entry, looked up): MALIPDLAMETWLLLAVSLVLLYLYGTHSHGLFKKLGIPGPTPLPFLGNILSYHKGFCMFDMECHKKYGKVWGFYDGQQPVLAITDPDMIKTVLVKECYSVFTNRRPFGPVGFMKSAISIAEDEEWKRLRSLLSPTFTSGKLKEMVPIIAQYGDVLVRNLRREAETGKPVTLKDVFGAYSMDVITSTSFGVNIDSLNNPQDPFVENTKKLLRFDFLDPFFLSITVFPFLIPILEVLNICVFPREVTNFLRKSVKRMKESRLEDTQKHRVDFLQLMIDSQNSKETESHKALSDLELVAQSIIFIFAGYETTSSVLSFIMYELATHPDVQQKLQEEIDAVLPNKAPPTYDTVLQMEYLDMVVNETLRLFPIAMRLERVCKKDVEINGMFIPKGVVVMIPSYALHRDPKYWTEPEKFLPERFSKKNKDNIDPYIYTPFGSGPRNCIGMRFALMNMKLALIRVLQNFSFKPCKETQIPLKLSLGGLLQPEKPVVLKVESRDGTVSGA
How it was run: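 Quantitative HTS format: compounds preincubated with 20nM human CYP3A4 and Luciferin-PPXE substrate at KM, reaction started by NADPH regeneration, stopped after 60 min, luciferase luminescence read 20 min later.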

[10] = target: Cytochrome P450 1A2 (Homo sapiens) (UniProt P05177); experiment: p450-cyp1a2 (AID 410; calls by dose curve;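 further: -100% = full effect of reference inhibitor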); settings: recombinant CYP1A2, luciferin-ME demethylation, luminescence; series mostly up to 11.4 µM
Sequence of Cytochrome P450 1A2 (Homo sapiens) (P05177 whole entry, looked up): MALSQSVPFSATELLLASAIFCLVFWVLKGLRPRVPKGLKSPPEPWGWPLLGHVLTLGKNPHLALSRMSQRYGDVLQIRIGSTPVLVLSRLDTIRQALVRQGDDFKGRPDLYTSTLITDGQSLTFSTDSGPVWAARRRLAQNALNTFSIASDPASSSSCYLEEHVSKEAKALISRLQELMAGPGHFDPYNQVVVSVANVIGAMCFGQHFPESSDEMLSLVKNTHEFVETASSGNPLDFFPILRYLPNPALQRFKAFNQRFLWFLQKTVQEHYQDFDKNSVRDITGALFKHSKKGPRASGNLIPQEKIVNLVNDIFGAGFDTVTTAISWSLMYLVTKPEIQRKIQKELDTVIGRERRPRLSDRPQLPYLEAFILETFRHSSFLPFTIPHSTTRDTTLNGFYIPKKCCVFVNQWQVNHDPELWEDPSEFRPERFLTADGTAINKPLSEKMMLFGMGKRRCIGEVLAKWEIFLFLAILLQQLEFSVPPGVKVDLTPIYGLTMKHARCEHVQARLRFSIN
How it was run: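 Inhibition was calculated relative to 57 uM furafylline (full inhibition). The reaction used human CYP1A2 at 20nM with Luciferin-ME at its Km, 100uM, driven by an NADPH-regenerating system for 60 min at room temperature.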

[11] = NFAT Signaling Pathway (AID 444); settings: Jurkat NFAT-bla M1, carbachol, beta-lactamase ratio, 5 h; at 7.69 µM (top of the series) unless noted;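 further: carbachol stimulus at about its EC50 of 1 µM final; on the % scale 0 is the no-effect control and ±100 the full control effect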
How it was run: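 Jurkat cells carrying an NFAT-driven β-lactamase reporter and co-transfected muscarinic M1 receptor were treated with compound plus carbachol (1 uM final, an EC50 level) for 5 h at 37 °C. CCF4 loading followed for 1 h at RT; 460/530 nm ratio gave %activity.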

SMILES	Potency [1] [µM]	activity change, negative = inhibition [2] [%]	activity, negative = inhibition [3] [%]	Potency [4] [µM]	activity change, negative = inhibition [5]	outcome [6]	Potency [7]	Potency [8] [µM]	activity change, positive = activation [9]	activity change, negative = inhibition [10]	activity change, negative = inhibition [11]	Potency [10]
CN[C@H]1[C@H](C)O[C@@H](O[C@@H]2C/C=C(/C)C/C(C)=C\C=C/CC[C@@H](C)CNC(=O)/C=C\C=C/[C@H]2C)C[C@@H]1O	> 11.4	-6.3	-1.24	> 9.22	1.47% [at 11.4 µM]	inactive	inactive					
c1cc(CCN2CCCCC2)ccn1	> 11.4	1.53	6.27	> 9.22	1.02% [at 11.4 µM]	inactive		> 46	-36% [at 11.4 µM]			
Nc1ccccc1O.O.O=C(O)[C@H]1[O][Sb][O][C@H]1C(=O)O	> 11.4		8.88		-2.79% [at 11.4 µM]	inactive		> 46		-23.1% [at 2.29 µM]	-17.5%	
C[C@@H]1O[C@@H](O[C@H]2C[C@@H](O)[C@@]3(CO)[C@H]4[C@H](O)C[C@]5(C)[C@@H](C6=CC(=O)OC6)CC[C@]5(O)[C@H]4CC[C@@]3(O)C2)[C@@H](O)[C@H](O)[C@H]1O	> 11.4		-4.36		-1.14% [at 11.4 µM]	inactive					-104% (active)	
CN(C)CCC(C#N)(c1ccccc1)c1ccccc1	> 11.4	6.93	6.64	> 9.22	2.05% [at 11.4 µM]	inactive		> 46				
CCSCC[C@H](N)C(=O)O	> 11.4	4.84	-0.0113	> 9.22	3.04% [at 11.4 µM]	inactive		> 46				
CS(=O)(=O)O[C@H]1CN2CCC1CC2	> 11.4		-2.65	> 9.22	2.61% [at 11.4 µM]	inactive		> 46			-10.5%	inactive
CC(C)c1nccn1Cc1ccc(Cl)cc1Cl	> 11.4	-14.8	1.75	> 9.22	-0.456% [at 11.4 µM]	inactive		> 46				
